High-throughput results as filed in PubChem BioAssay.
The list is not random: actives were taken first. Their share in the collection is about 1.1%.
COUP-TFII inh – NR2F2 transcriptional activity inhibitors, primary screen, cell-based, luciferase reporter, HEK293T, luminescence; COUP transcription factor 2 (Homo sapiens), P24468; 370,000 tested, 0.7% active; HEK293T NGFI-A luciferase reporter; inhibition, % at 8.6 µM;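 active = inhibition above a per-plate cutoff, mean inhibition of test wells between control levels plus 3 SD, cut at about 38% in these data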;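 note: cells cotransfected with COUP-TFII expression vector driving the NGFI-A reporter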
NCOA3 inh – SRC3 coactivator transcriptional activity inhibitors, primary screen, cell-based, luminescence. Nuclear receptor coactivator 3 (Homo sapiens), Q9Y6Q9. HEK293 GAL4-SRC3 luciferase reporter. inhibition, % at 3.6 µM. 360,000 tested, 0.17% active. AID 588352, 2011;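 active = inhibition above a per-campaign cutoff, the mean of all compounds plus 3 SD, cut at about 60% in these data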;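 note: higher means less SRC3-driven luciferase light from the GAL4 reporter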
GalR3 antag – GalR3 antagonists in HEK293 cells, primary screen, cell-based, fluorescence readout; 360,000 tested, 0.44% active; inhibition, % at 3 µM; Galanin receptor type 3 (Homo sapiens), O60755; HEK293 GalR3-CNG cAMP membrane potential fluorescence; galR3 body fused to GalR1 C-terminus;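 active = inhibition above the screen-wide average plus 3 SD, cut at about 13% in these data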;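 note: forskolin and galanin both at EC90 stimulate the cells; cAMP rise reported by CNG channel membrane potential dye signal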
NR5A2 inv ag – LRH-1 (NR5A2) inverse agonists, primary screen, cell-based, luminescence, HEK293T, StAR-luciferase reporter; Nuclear receptor subfamily 5 group A member 2 (Homo sapiens), O00482; LRH-1 transfected, 24 h; inhibition, % at 3.6 µM; 360,000 tested, 0.13% active; AID 602396, 2012;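 active = inhibition above the mean inhibition of all tested compounds plus 3 SD, cut at about 73% in these data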
SRC2 inh – inhibition of GAL4-SRC2 driven luciferase reporter, primary screen, SRC2 inhibitor project, cell-based, luminescence; 370,000 tested, 0.17% active; inhibition, % at 9 µM; HEK293 GAL4-SRC2 luciferase reporter;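 active = inhibition above the mean inhibition of all tested compounds plus 3 SD, set per campaign, cut at about 52% in these data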
NCOA1 inh – SRC1 coactivator transcriptional activity inhibitors, primary screen, cell-based, luminescence. 360,000 tested, 0.12% active. inhibition, % at 3.6 µM. Nuclear receptor coactivator 1 (Homo sapiens), Q15788. HEK293 GAL4-SRC1 luciferase reporter. AID 588354, 2011;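 active = inhibition above the campaign mean plus 3 SD, with each screening campaign given its own cutoff, cut at about 60% in these data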
GalR3 antag conf – GalR3 antagonist hit confirmation, cell-based, fluorescence, triplicate. shares compounds with GalR3 antag. HEK293 GalR3 CNG cAMP biosensor, membrane potential fluorescence; galR3 fused to GalR1 carboxy tail; challenged with forskolin and galanin at EC90. inhibition, % at 3 µM. 1,600 tested, 59% active. AID 652245, 2013;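 active = inhibition above the primary screen's cutoff, the mean inhibition of all screened compounds plus 3 SD, cut at about 13% in these data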
CNG parental – nonspecific cAMP agonists in parental HEK-CNG cells, counter-screen for GalR3 antagonist project, cell-based, fluorescence, high throughput. shares compounds with GalR3 antag. HEK293-CNG parental cells, cAMP membrane potential fluorescence; normalised: DMSO wells 0%, forskolin wells 100%. activation, % at 3 µM. 1,600 tested, 10% active; in the data active = activation above about 1.3%
Gal4-VP16 ctr – Gal4-VP16 luciferase reporter inhibitors, counter-screen for COUP-TFII antagonist project, cell-based, luminescence, HEK293; inhibition, % at 8.5 µM; 2,500 tested, 25% active; shares compounds with COUP-TFII inh; in the data active = inhibition above about 13%
COUP-TFII conf – NR2F2 transcriptional activity inhibitors, confirmation, cell-based, luciferase reporter, HEK293, triplicate | shares compounds with COUP-TFII inh | HEK293 NGFI-A luciferase reporter, luminescence | inhibition, % at 8.5 µM | 2,500 tested, 45% active;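 active = mean inhibition over three repeats above a set limit taken from the earlier primary screen, cut at about 38% in these data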
Numbers stand for hits; i = inactive; nt = no result given.

SMILES	COUP-TFII inh	NCOA3 inh	GalR3 antag	NR5A2 inv ag	SRC2 inh	NCOA1 inh	GalR3 antag conf	CNG parental	others
Cc1ccc(NC(=O)CSc2ccc3c(c2)OCCO3)c(O)c1	39	i	33	i	i	i	75	i	Gal4-VP16 ctr=i;COUP-TFII conf=i
CS(=O)(=O)N1CCN(c2ccccc2NC(=O)c2ccc3ccccc3c2)CC1	i	i	i	i	i	i	nt	nt
COc1ccc2c(c1)C=C(CN1CCC(CO)(CCc3ccccc3)CC1)CO2	i	i	i	i	i	i	nt	nt
Cc1cc(C)nc(/N=C(\N)Nc2ccc(OCCC(C)C)cc2)n1	58	i	45	i	i	i	30	6.2	Gal4-VP16 ctr=18;COUP-TFII conf=38
COc1ccc(C(=O)NC2CCCc3c2cnn3-c2cccc(C)c2C)o1 (stereo not drawn)	i	i	i	i	i	i	nt	nt
CCCCCC[n+]1ccccc1/C=C/c1ccc(N(C)C)cc1	92	82	16	98	i	72	16	41	Gal4-VP16 ctr=25;COUP-TFII conf=89
N[C@@H](CO)c1nnc([C@H](Cc2ccc(O)cc2)NC(=O)C2CCNCC2)o1	i	i	i	i	i	i	nt	nt
COc1ccc(C(=O)Nc2nc3ccccc3[nH]2)cc1OC	i	i	i	i	i	i	nt	nt
Cn1nc(C(C)(C)C)cc1C(=O)NCc1ccc(N2CCCC2=O)cc1	69	i	98	i	i	i	104	i	Gal4-VP16 ctr=i;COUP-TFII conf=52
CCOC(=O)C(NC(=O)c1ccccc1)(Nc1cccc(C)n1)C(F)(F)F (stereo not drawn)	39	i	i	i	i	i	nt	nt	Gal4-VP16 ctr=i;COUP-TFII conf=i
CCC(C)C(=O)Nn1c(C2CC2)nc2cc(OC)c(OC)cc2c1=O (stereo not drawn)	i	i	25	i	i	i	29	i
COC(=O)C1=C(C)N(Cc2ccc(F)cc2)C(=S)NC1c1ccccc1 (stereo not drawn)	i	nt	i	nt	i	nt	nt	nt
O=C(CSc1nnc(Cn2nnc3ccccc32)o1)N(Cc1ccc(Cl)cc1)c1ccccc1	72	i	97	i	i	i	102	i	Gal4-VP16 ctr=i;COUP-TFII conf=67
CC(C)NC(=O)N1CCCN(c2nc3ccc(Cl)cc3s2)CC1	41.4	i	19.7	i	i	i	i	i	Gal4-VP16 ctr=i;COUP-TFII conf=i
Cc1cc(C(=O)CSc2ncnc3ccccc23)c(C)n1C1CC1	i	i	i	i	i	i	nt	nt
COc1ccc(NS(=O)(=O)c2ccc3c(c2)OCCO3)cc1OC	57	i	99	i	i	i	53	i	Gal4-VP16 ctr=i;COUP-TFII conf=40
COc1ccc(S[C@]2(C(=O)N3CCOCC3)CC(=O)N(c3ccc(C#N)cc3)[C@@H]2c2ccc(OC)cc2)cc1	i	nt	nt	nt	i	nt	nt	nt
Cc1ccc(-c2sc(C(=O)NN)c(C)c2C#N)cc1	i	i	27	i	i	i	25	i
OCC1CCCN(c2nc(CN3CCCCC3)nc3scc(-c4ccccc4)c23)C1 (stereo not drawn)	i	i	i	i	i	i	nt	nt
COc1ccc(-c2csc(NC(=O)c3ccccc3NS(=O)(=O)c3ccc(F)c(F)c3)n2)cc1	61	79	92	87	i	64	106	i	Gal4-VP16 ctr=i;COUP-TFII conf=61
CC1CCC2C(=O)N(c3ccc(Cc4ccncc4)cc3)C(=O)C2C1 (stereo not drawn)	45	i	91	i	i	i	109	i	Gal4-VP16 ctr=i;COUP-TFII conf=i
Cc1cc(C)n(C(N)=NC(=O)c2ccccc2)n1	i	i	i	i	i	i	nt	nt
C=CCN=C1NC(CCc2ccccc2)C(C(=O)OC)=C(C)N1Cc1ccccc1C(F)(F)F (stereo not drawn)	i	nt	i	nt	i	nt	nt	nt
COc1cccc(NC(=O)c2ccc(CN3CCc4ccccc4C3)cc2)c1	54	i	46	i	i	i	102	i	Gal4-VP16 ctr=i;COUP-TFII conf=i
N#CCC(=O)Nc1ccc(C(=O)OCC(=O)c2ccc3c(c2)NC(=O)CO3)cc1	i	i	13	i	i	i	i	i
SMILES	COUP-TFII inh	NCOA3 inh	GalR3 antag	NR5A2 inv ag	SRC2 inh	NCOA1 inh	GalR3 antag conf	CNG parental	others
O=C(Nc1ccc(CN2CCOCC2)cc1)c1ccc(Cl)cc1	i	i	i	i	i	i	nt	nt
O=C1CSc2ccc(C(=O)N3CCCC(C(=O)N4CCCCC4)C3)cc2N1 (stereo not drawn)	i	nt	nt	nt	i	nt	nt	nt
CCCCn1c2c(c(=N)c3ccccc31)CCC2	i	i	i	i	i	i	nt	nt
COc1cc(NC(=O)CSc2nc3[nH]ncc3c(=O)n2-c2ccccc2C)cc(OC)c1OC	i	i	i	i	i	i	nt	nt
COC(=O)c1cc2c(c3c4ccccc4n(S(=O)(=O)c4cccc(C)c4)c13)C(=O)N(Cc1ccccc1OC)C2	i	nt	i	nt	i	nt	nt	nt
CC(C)(C)c1ccc2c(c1)OC(C(=O)N/N=C\c1ccc[nH]1)CO2 (stereo not drawn)	i	i	i	i	i	i	nt	nt
OC(c1ccccc1)(c1ccccc1)C1CCN(CCCNc2cccc(OC(F)(F)F)c2)CC1	i	nt	nt	nt	i	nt	nt	nt
C=CCCC(=O)N[C@H]1CC[C@@]23CCCN2C(=O)CCC[C@H]3[C@H]1CCC	i	nt	nt	nt	nt	nt	nt	nt
CC1(C)CC2CC(C)(CN2S(=O)(=O)c2ccc(C(=O)Nc3ccc(S(=O)(=O)N4CCOCC4)cc3)cc2)C1 (stereo not drawn)	53	i	87	i	i	i	118	i	Gal4-VP16 ctr=i;COUP-TFII conf=64
COc1ccc(C2C(C(=O)N3CCN(c4ccccc4C)CC3)CC(=O)N2c2ccc(OC)cc2)cc1 (stereo not drawn)	i	nt	nt	nt	i	nt	nt	nt
O=C(OCc1ccccc1)[C@H](Cc1ccccc1)NC(=O)[C@@H]1CC=C[C@@H]2CCN(C3CCCCC3)C(=O)[C@@H]21	i	nt	nt	nt	nt	nt	nt	nt
COc1cccc(C(C)(O)c2nc(-c3ccc(N(C)C)cc3)cs2)c1 (stereo not drawn)	55	i	96	i	i	i	101	i	Gal4-VP16 ctr=i;COUP-TFII conf=i
COc1ccc(-n2c(-c3ccc(Cl)cc3)c[n+]3c2CCc2ccccc2-3)cc1	51	i	62	i	i	i	57	i	Gal4-VP16 ctr=18;COUP-TFII conf=44
